The text below walks through data of PubChem BioAssay.

The source made the active and inactive calls.

Test [1] deals with Human papillomavirus type 1a protein E7 (residues 44-93). Description: HPV1a E7 fragment binders on microarrays, primary screen, biochemical, small-molecule microarray, residues 44-93, 635 nm fluorescence (AID 1108).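 Further: E7 fragment applied at 1 µg/mL in TBST for 1 h at 4 C; score combines spot fluorescence with its signal to noise ratio.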 The note with it: small-molecule microarray binding, fluorescence 635 nm; higher = more signal.
A short description of test [2]: modulators of HCV replicon luciferase signal, primary screen, HCV replication inhibitor project, Huh7 cells, luciferase reporter (AID 1109).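 Further: huh7 hepatoma cells harbouring a luciferase neomycin HCV replicon reporter; luciferase luminescence as measure of HCV replicon replication; test concentration not given here.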 The note with it: 48 h, higher = more signal.
Test [3] has as its target Left-right determination factor 2 (Homo sapiens) (UniProt O00292). In words: LEFTY2 binders on small-molecule microarrays, primary screen, biochemical, small-molecule microarray, 635 nm fluorescence scan (AID 1110). The conditions noted are these: LEFTY2 binding, higher = more signal.
Test [4] deals with Calmodulin-1 (Homo sapiens) (UniProt P0DP23). Description: CALM1 binders on microarrays, EGTA buffer, profiling panel, biochemical, small-molecule microarray, Cy5-labelled CALM1 (AID 1111).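 Further: labelled calmodulin applied in Tris saline Tween buffer holding calcium plus EGTA and DTT.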 The conditions noted are these: Cy5-CALM1 binding fluorescence, higher = more signal.
Test [5] shares this target. Description: calcium-bound CALM1 binders on microarrays, profiling panel, artefact control for SMM control-protein annotation, biochemical, small-molecule microarray, Cy5-labelled CALM1, plus calcium (AID 1112).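 Further: score merges spot fluorescence with signal to noise from triplicate slides.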 The conditions noted are these: Cy5-CALM1 binding fluorescence, higher = more signal.
A short description of test [6]: small-molecule microarray binders of probe aWnt5a, primary screen, biochemical, biotinylated probe, 635/667 nm fluorescence (AID 1113).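 Further: score merges 667 nm fluorescence intensity with signal-to-noise per printed feature.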 The conditions noted are these: higher = more signal.
The nature of test [7]: small-molecule microarray binders of probe aShh, primary screen, biochemical, biotinylated probe, 635/667 nm fluorescence (AID 1114).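 Further: probe is biotin-labelled aShh protein from a stem cell growth factor screen; measures binding of labelled protein to compounds printed on the slide; score merges feature fluorescence at 667 nm with signal-to-noise.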 The note with it: higher = more signal.
Test [8] is described as follows: small-molecule microarray binders of probe aNog, primary screen, biochemical, biotinylated probe, 635/667 nm fluorescence (AID 1115).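 Further: probe is biotinylated aNog protein used at 0.15 µg/mL for 1 h at 4 C; z-score combines 667 nm fluorescence of each spot with its signal to noise.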 The note with it: higher = more signal.
For test [9], the target named is Torsin-1A-interacting protein 1 (Homo sapiens) (UniProt Q5JTV8). Description: LAP1 binders from COS7 cell lysate, primary screen, small-molecule microarray, 635/667 nm fluorescence (AID 1116). The conditions noted are these: COS7-hLAP1 lysate binding, 635 nm fluorescence, higher = more signal.
Test [10] addresses Alpha-bungarotoxin (Bungarus multicinctus) (UniProt P60615). In words: alpha-bungarotoxin binders on microarray, profiling panel, artefact control for SMM control protein annotation, biochemical, small-molecule microarray, Alexa647 label, 635/667 nm fluorescence (AID 1117). The note with it: alpha-BTX-A647 binding fluorescence, higher = more signal.
A further test deals with Albumin (Bos taurus) (UniProt P02769). Description: bovine serum albumin binders on microarray, profiling panel, artefact control for SMM control protein annotation, biochemical, small-molecule microarray, Alexa647 label, 635/667 nm fluorescence (AID 1118).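 Further: score merges 667 nm emission intensity and signal-to-noise per printed compound spot.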 The note with it: BSA-A647 binding, fluorescence 635 nm, higher = more signal.
The nature of test [11]: small-molecule microarray binders of probe aXIP, primary screen, biochemical, NeuroSMM set, 635/667 nm fluorescence (AID 1119).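 Further: probe is the protein aXip251-270 applied at 1 µg/mL to compound-printed slides; binding of probe to printed compounds measured as 667 nm fluorescence plus signal to noise.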 The note with it: higher = more signal, called active from +8 up or from −8 down.
A short description of test [12]: small-molecule binders of probe aNOTCH3, primary screen, biochemical, small-molecule microarray, 635/667 nm fluorescence (AID 1120).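 Further: probe is a biotin-tagged antibody raised against NOTCH3 rather than NOTCH3 protein; score merges spot fluorescence near 667 nm with spot signal to noise.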 The conditions noted are these: higher = more signal.
A short description of test [13]: small-molecule binders of probe aNOTCH2, primary screen, biochemical, small-molecule microarray, 635/667 nm fluorescence (AID 1121).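 Further: score merges feature fluorescence read at 667 nm with its signal to noise.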 The note with it: higher = more signal.
For test [14], the target named is Carbonic anhydrase 2 (Homo sapiens) (UniProt P00918). Description: CAII small-molecule binders, profiling panel, biochemical, small-molecule microarray, Alexa647-labelled CAII (AID 1122). The note with it: CAII-A647 binding fluorescence, higher = more signal.
Test [15] is described as follows: COS7 lysate on small-molecule microarray, probe aHis, 635 nm (AID 1123).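 Further: z-score combines 667nm fluorescence intensity with signal-to-noise per printed compound spot.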 The conditions noted are these: COS7 cell lysate, fluorescence, higher = more signal.
Test [16] can be described thus: compound binding in COS7 lysate, probe aLAP1, primary screen, cell lysate, small-molecule microarray (AID 1124).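 Further: lysate comes from COS7 cells expressing LAP1 and is applied at 0.3 µg/mL; score merges spot fluorescence near 667 nm with signal-to-noise over triplicate slides.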 The conditions noted are these: probe aLAP1, fluorescence, higher = more signal.
The test system of a further test is Sam68 (KHDRBS1). In words: Sam68 small-molecule binders, primary screen, biochemical, small-molecule microarray, 635 nm fluorescence (AID 1125).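 Further: score merges 667 nm channel intensity with signal to noise over triplicate slides.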 The conditions noted are these: small-molecule microarray binding, higher = more signal.
For test [17], the system named is Chordin-like protein 2 (CHRDL2). Description: CHRDL2 small-molecule binders, primary screen, biochemical, small-molecule microarray, 635 nm fluorescence (AID 1126).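 Further: printed compound slides probed with Chrdl2 protein at 4 µg/mL for 1 h at 4 C; score merges 667 nm emission intensity with signal to noise over three replicate slides.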 The conditions noted are these: small-molecule microarray binding, fluorescence 635 nm; higher = more signal.
In test [18] the target is Concanavalin-A (Canavalia ensiformis) (UniProt P02866). Description: ConA small-molecule binders, primary screen, artefact control for SMM control protein annotation, biochemical, small-molecule microarray, Alexa647 label, 635 nm (AID 1127).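 Further: z combines 667 nm emission intensity with signal-to-noise across three replicate slides.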 The note with it: ConA-A647 binding fluorescence, higher = more signal.
Concanavalin-A (Canavalia ensiformis), sequence (P02866 whole entry, looked up): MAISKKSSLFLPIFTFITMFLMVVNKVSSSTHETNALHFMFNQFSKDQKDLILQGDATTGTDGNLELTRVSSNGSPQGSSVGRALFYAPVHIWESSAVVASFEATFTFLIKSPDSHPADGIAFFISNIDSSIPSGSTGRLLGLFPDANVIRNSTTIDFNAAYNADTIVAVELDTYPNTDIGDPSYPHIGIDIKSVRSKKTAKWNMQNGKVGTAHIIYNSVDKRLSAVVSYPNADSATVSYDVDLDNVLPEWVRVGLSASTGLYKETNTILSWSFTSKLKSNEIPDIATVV

Left-right determination factor 2 (Homo sapiens), sequence (O00292 whole entry, looked up): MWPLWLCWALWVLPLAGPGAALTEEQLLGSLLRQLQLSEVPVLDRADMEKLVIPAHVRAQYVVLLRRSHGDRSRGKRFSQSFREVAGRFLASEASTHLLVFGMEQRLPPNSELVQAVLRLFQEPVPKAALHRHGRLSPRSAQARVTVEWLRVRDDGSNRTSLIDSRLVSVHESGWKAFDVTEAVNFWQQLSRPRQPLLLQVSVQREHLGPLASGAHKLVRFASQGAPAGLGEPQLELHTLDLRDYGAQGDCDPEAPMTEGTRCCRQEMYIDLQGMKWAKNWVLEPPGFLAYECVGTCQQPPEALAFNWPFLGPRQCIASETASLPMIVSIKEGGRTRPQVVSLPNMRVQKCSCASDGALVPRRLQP
Torsin-1A-interacting protein 1 (Homo sapiens), sequence (Q5JTV8 whole entry, looked up): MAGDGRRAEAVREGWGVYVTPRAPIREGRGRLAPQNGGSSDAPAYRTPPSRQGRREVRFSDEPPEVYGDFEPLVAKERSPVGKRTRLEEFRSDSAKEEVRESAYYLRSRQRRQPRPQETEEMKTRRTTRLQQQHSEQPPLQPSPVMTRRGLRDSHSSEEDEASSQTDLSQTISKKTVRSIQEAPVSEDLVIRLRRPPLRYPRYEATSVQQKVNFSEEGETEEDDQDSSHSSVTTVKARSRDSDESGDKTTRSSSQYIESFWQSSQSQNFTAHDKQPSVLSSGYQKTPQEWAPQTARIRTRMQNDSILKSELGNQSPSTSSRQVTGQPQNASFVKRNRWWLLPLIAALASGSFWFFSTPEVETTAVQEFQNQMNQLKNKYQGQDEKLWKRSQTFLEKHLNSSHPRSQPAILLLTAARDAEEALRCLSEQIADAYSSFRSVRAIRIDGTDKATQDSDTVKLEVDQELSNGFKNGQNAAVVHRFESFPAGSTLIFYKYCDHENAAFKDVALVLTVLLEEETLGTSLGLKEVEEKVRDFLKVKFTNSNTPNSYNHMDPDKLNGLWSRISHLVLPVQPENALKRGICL
Alpha-bungarotoxin (Bungarus multicinctus), sequence (P60615 whole entry, looked up): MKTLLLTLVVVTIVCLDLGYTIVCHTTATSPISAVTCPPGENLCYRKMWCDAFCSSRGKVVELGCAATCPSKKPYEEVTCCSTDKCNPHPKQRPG
Albumin (Bos taurus), sequence (P02769 whole entry, looked up): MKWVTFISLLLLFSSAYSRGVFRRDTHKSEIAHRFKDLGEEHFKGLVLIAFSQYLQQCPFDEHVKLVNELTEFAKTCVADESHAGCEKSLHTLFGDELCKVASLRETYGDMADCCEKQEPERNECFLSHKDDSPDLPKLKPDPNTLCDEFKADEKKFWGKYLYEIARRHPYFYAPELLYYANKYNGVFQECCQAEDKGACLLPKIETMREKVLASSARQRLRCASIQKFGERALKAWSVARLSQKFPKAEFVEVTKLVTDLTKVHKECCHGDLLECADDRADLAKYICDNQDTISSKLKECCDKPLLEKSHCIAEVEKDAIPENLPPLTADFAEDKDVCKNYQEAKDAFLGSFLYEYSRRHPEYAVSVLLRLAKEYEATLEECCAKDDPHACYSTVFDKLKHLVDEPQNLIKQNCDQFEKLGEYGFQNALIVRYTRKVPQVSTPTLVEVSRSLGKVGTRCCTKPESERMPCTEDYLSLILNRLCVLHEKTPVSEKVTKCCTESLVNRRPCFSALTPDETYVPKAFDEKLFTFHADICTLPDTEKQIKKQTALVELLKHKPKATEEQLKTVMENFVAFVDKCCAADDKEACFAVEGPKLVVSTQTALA

`CCCNC(=O)[C@@]1(c2ccc([N+](=O)[O-])cc2)CC(=O)N(CC23CC4CC(CC(C4)C2)C3)[C@@H]1c1ccc(CO)cc1I`: the composite z-score was 0.0836 in [1]; 0.152 in test [3]; 0.838 in test [4]; 0.94 in test [5]; -0.0303 in [6]; 0.166 in test [7]. The composite z-score in [8] was 0.431; in test [9] it was -0.421; in test [10] it was 0.695; with Albumin (Bos taurus) it was 0.41; in [12] it was 0.216; in [13] it was 0.126. In addition, the composite z-score was 0.118 in test [14]; 1.33 in test [15]; 0.137 in [16]; 0.974 in the test with Sam68 (KHDRBS1); -0.366 in test [17]; 0.519 in test [18]. Moreover, the z-score in [2] is -3.32. Besides, the composite Z-score in test [11] was 0.609 (inactive).
With `Cc1ccc([C@H]2C(C(=O)O)=C[C@@H](C(C)C)N2S(=O)(=O)c2ccc(C)cc2)cc1`, the composite z-score is 1.39 in [1]; -0.448 in test [3]; 0.995 in test [4]; 0.237 in test [5]; 0.0597 in test [6]; -0.0769 in test [7]. In addition, the composite z-score in test [8] was 0.129; in test [9], 0.984; in test [10], 0.11; with Albumin (Bos taurus), 0.284; in test [12], 0.0596; in test [13], 0.0161. The composite z-score in [14] was 0.772; in [15] it was 2.86; in test [16], -0.134; with Sam68 (KHDRBS1) it was 1.3; in test [17], -0.209; in test [18] it was 0.555. The molecule further came in with a z-score in test [2] of 0.58. Moreover, the composite Z-score in [11] is -0.236 (inactive).
Consider `C=CCC(OC(C)=O)[C@@H]1[C@@H](N(Cc2cc3ccccc3o2)C(=O)c2ccc(-c3ccccc3)cc2)c2cc(OCCCO)ccc2N1C(=O)Cc1ccc2ccccc2c1` (stereo not given in full), for which the composite z-score was 0.006 in [1]; -0.36 in test [3]; -0.27 in test [4]; 0.459 in [5]; -0.0704 in [6]; -0.0709 in [7]. Moreover, the composite z-score was -0.267 in test [8]; 0.0452 in test [9]; 0.738 in [10]; -0.0043 with Albumin (Bos taurus); -0.0716 in test [12]; -0.166 in test [13]. For the same molecule, the composite z-score was -0.127 in test [14]; 0.466 in [15]; 0.255 in test [16]; -0.156 in the test on Sam68 (KHDRBS1); 0.213 in test [17]; -0.136 in test [18]. The z-score in [2] was -0.532. Moreover, in test [11], the composite Z-score is -0.12 (inactive).
Take `C=C(C(=O)CC[C@@H](OC(=O)c1cccnc1)c1ccc(OCCO)cc1)C(C)C`: the composite z-score in test [1] is 0.16; in test [3] it was 0.286; in [4] it was -0.277; in test [5], -1.85; in test [6] it was -0.0145; in test [7], -0.0035. For the same molecule, the composite z-score was -0.0863 in test [8]; 2.09 in test [9]; 0.46 in [10]; -0.541 in the test with Albumin (Bos taurus); 0.123 in test [12]; -0.179 in [13]. The composite z-score in [14] is 0.0384; in test [15], -0.266; in test [16], 0.354; in the test on Sam68 (KHDRBS1) it was 0.921; in test [17] it was 0.606; in test [18], 0.303. Further, in test [2], the z-score is -4.49. In addition, in [11], the composite Z-score was -0.471 (inactive).
Take `O=S(=O)(NCCCO)c1ccc(Br)cc1`: the composite z-score is 0.54 in test [1]; 0.548 in test [3]; 0.873 in test [4]; 0.698 in test [5]; 0.0251 in test [6]; -0.138 in [7]. The composite z-score in test [8] was -0.122; in [9], 0.365; in test [10] it was 0.284; with Albumin (Bos taurus) it was 0.45; in [12] it was -0.0414; in [13], -0.057. The composite z-score in test [14] turned out to be 0.62; in [15], 0.0505; in test [16] it was 0.337; with Sam68 (KHDRBS1), 0.522; in [17], 0.678; in test [18], 0.397. The molecule also had a z-score in [2] of -0.164. For the same molecule, the composite Z-score in test [11] was -0.854 (inactive).
As to `OCCCc1cc[n+](Cc2cccc(OC(F)(F)F)c2)cc1`, the composite z-score in [1] was 1.47; in test [3], 0.208; in test [4], 0.66; in [5], 0.56; in [6], -0.0758; in test [7], 0.199. The composite z-score in [8] is 0.134; in [9] it was 0.925; in test [10], 0.718; in the test with Albumin (Bos taurus), 0.589; in [12] it was 0.147; in [13], -0.101. Also, the composite z-score was determined as 0.842 in test [14]; 2.02 in test [15]; 0.348 in [16]; 1.28 in the test on Sam68 (KHDRBS1); 0.421 in test [17]; 1.09 in test [18]. The molecule also yielded a z-score in [2] of 0.242. Further, the composite Z-score in test [11] is 0.755 (inactive).
